ABCB6 inh 2: inhibitors of human ABC transporter ABCB6; Q9NP58; K562-ABCB6 porphyrin accumulation, flow cytometry, 1 h; hits give low values; fluorescence ratio to DMSO, % at 10 µM; AID 602162; hit rate 0.19% among 360,000;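 active means fluorescence ratio to DMSO below 75%, the collection mean minus 3 SD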;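 further: signal is porphyrin accumulated inside mitochondria; lower ratio means ABCB6 inhibition with less porphyrin fluorescence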
VLA-4 inh: inhibition in a human VLA-4 binding assay; P13612; VLA-4 expressing cells, ligand binding flow cytometry; inhibition, % (about 7 µM as worked out from the volumes in the protocol); hit rate 0.2% among 330,000; AID 2557; in the data active means inhibition above about 50%
CaV13 FRET inh: Primary screen for inhibitors of IQ motif and Ca2+-dependent inactivation inhibitor domain binding in CACNA1D, Förster resonance energy transfer in living cells, …. HEK cells, CFP/YFP FRET ICDI-IQ, plate reader, 10 min; percent FRET-ratio fall versus neutral wells. inhibition, % at 12.3 µM. hit rate 0.098% among 340,000;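 active means mean replicate inhibition of at least 30% and at least 1% of replicates passing that level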
Granule exo inh: blocks lytic granule exocytosis. hit rate 0.66% among 360,000. AID 651702. inhibition, % at 10 µM. TALL-104 LAMP-1 surface exposure, flow cytometry; cells stimulated with thapsigargin and PMA;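 active means inhibition above about 55%, limit read from the data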
VLA-4 allo CP: confirmation of allosteric modulators of human VLA-4 integrin; shares compounds with VLA-4 inh; U937 cells, HUTS-21 LIBS mAb binding, flow cytometry; LDV ligand present at threefold Kd; inhibition, % at 6.7 µM; hit rate 2% among 1,300; AID 2813; in the data active means inhibition above about 40%
A number is an active result; i = inactive; nt = not tested or not shown. Only some compounds are listed: those with a hit (about 1.1% of all), similar ones and a draw of the others.

SMILES | ABCB6 inh 2 | VLA-4 inh | CaV13 FRET inh | Granule exo inh | VLA-4 allo CP
COc1ccccc1NC(=O)Nc1cnccn1 | i | 54 | i | i | i
COC(=O)c1[nH]c2cccc(Cl)c2c1NC(=O)CN(C)C1CCCCC1 | i | i | i | i | nt
COCCn1c(-c2ccco2)nc2nc3ccccc3nc21 | i | 92 | i | i | i
O=C(O)CCc1nc(-c2ccccc2)c(-c2ccccc2)o1 | nt | 51 | nt | nt | i
O=C(O)c1cc(-c2ccc(Cl)c(Cl)c2)n(-c2ccccc2)n1 | i | i | i | i | i
CCCOc1c(OC)cccc1C1CC(=O)Nc2cc3c(cc21)OCCO3 (stereo not given) | i | i | i | i | i
COC(=O)c1c(C(=O)OC)c(-c2ccc(F)cc2)n2c1CS(=O)(=O)C2 | i | i | i | i | i
CCOC(=O)COc1ccccc1/C=C\[N+](=O)[O-] | i | 50 | nt | i | 43
C=CCn1c(C)cc(C2=NNC(=NC(C)(C)C)SC2)c1C | i | i | i | i | i
O=C(CCNC(=O)c1ccccc1)Nc1ccc(F)c(Cl)c1 | i | 54 | i | i | i
CCOC(=O)c1c(CN2CCN(c3ccccc3)CC2)oc2ccc(O)cc12 | i | i | i | i | nt
O=C(CNC(=O)c1ccc(-c2ccccc2)cc1)OCc1c(Cl)cccc1Cl | i | 53 | i | i | i
Cc1ccc(C(=O)c2cc([N+](=O)[O-])ccc2N2CCOCC2)cc1C | i | i | i | i | i
COc1cccc(C(=O)O/N=C(\N)c2ccc(C)cc2)c1 | i | i | i | i | i
CCCCc1ccc(NC(=S)NCCc2ccc(F)cc2)cc1 | i | i | i | i | i
NC(=O)c1ccccc1NS(=O)(=O)c1ccc(F)cc1 | i | i | i | i | i
c1ccc(-c2sc3ccccc3c2-c2ccc(OCCN3CCCC3)cc2)cc1 | i | i | i | i | i
N#CC1(c2ccc(NC(=O)c3ccccc3F)cc2)CCCC1 | i | i | i | i | nt
Cc1ccccc1-n1c(SCC(=O)N2CCN(c3ccccc3)CC2)nnc1-c1ccncc1 | i | 50 | i | i | i
COc1ccccc1CCn1cnc(-c2ccccc2)c1CC(C)C | nt | nt | i | nt | nt
Cc1ccc(S(=O)(=O)N2CCOCC2)cc1NC(=O)CN(C)CC(=O)Nc1cccc(F)c1 | i | nt | i | i | nt
Cc1ccc2nc(N(CCCN(C)C)C(=O)CCc3ccccc3)sc2c1 | i | i | i | i | nt
Cc1c(NC(=O)CSc2nc(-c3ccco3)cc(C(F)(F)F)n2)c(=O)n(-c2ccccc2)n1C | i | 93 | nt | i | i
CCN(CC)S(=O)(=O)c1ccc(C(=O)/C=C/c2ccc(-c3ccc([N+](=O)[O-])cc3)o2)cc1 | i | i | i | i | nt
COc1ccc(-c2sc3ccccc3c2-c2ccc(OCCN3CCCCC3)cc2)cc1 | i | i | i | i | i
SMILES | ABCB6 inh 2 | VLA-4 inh | CaV13 FRET inh | Granule exo inh | VLA-4 allo CP
COc1ccc(OC)c(N(CC(=O)Nc2cccc(C(F)(F)F)c2)S(C)(=O)=O)c1 | i | i | i | i | nt
O=C(c1cc2nc(-c3ccc(Cl)cc3)cc(C(F)(F)F)n2n1)N1CCOCC1 | i | i | i | i | i
COc1ccc(-n2c(=O)[nH]cc(C(=O)Nc3ccccc3)c2=O)cc1 | i | 55 | i | i | i
c1cc2cc(CNc3nc(NCC4CC4)nc4ccsc34)ccc2o1 | i | nt | i | i | nt
CCOc1ccc(NC(=O)CN(c2ccc(OCC)cc2)S(=O)(=O)c2c(C)[nH]c(=O)[nH]c2=O)cc1 | i | i | i | i | i
CCCCCCCCN1C(=O)[C@@H](CC(=O)N2CCSCC2)C[C@@]2(C(=O)OC)C1=C[C@H](C1CCCC1)O[C@@H]2C | nt | nt | i | nt | nt
COc1ccccc1-c1ccc2c(c1)[C@@H]1C[C@H]3[C@@H](CN1CC2)[C@H](C)ON3C | nt | nt | i | nt | nt
O=C(Cc1ccccc1Cl)Nc1cc(S(=O)(=O)N2CCOCC2)ccc1N1CCOCC1 | i | i | i | i | nt
CC1CN(CCOc2cccc(Oc3ccccc3)c2)CC(C)O1 (stereo not given) | i | i | i | i | nt
C/C(=N\NC(=O)CSCc1cccc(Br)c1)c1ccc([N+](=O)[O-])cc1 | i | 51 | i | i | i
CCNC(=O)O[C@@H]1C=C[C@@H](C#Cc2ccc(C(C)(C)C)cc2)O[C@@H]1COC(C)=O | nt | nt | i | nt | nt
COC(=O)C1=C(C)N(Cc2ccccc2C(F)(F)F)C(=NCc2cc(OC)c(OC)c(OC)c2)NC1CCc1ccccc1 (stereo not given) | nt | nt | i | nt | nt
Clc1ccc2c(N/N=C/c3ccc(Br)cc3)ccnc2c1 | i | 51 | i | i | i

Source: PubChem BioAssay
